Counter-ions that a name gives are not always drawn. ± gives the standard deviation of the averaged measurements. A value given as a limit tells only on which side of the number the result lay.

The test system of this assay is Toxoplasma gondii RH (in HFF). Description: parasite growth relative to the screen mean (all compounds = 100%); higher = less inhibition of parasite growth. Particulars: 5 µM; 72 h; oxygen 21 %. Put shortly:
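Library compounds (10 mM DMSO stocks) were pin-transferred to 5 µM final onto confluent human foreskin fibroblasts in 96-well plates, then infected within 2 h with RH β-Gal–GFP Toxoplasma (MOI 1:5) and grown 72 h at 21% O2. Parasite number came from a CPRG β-Gal assay against in-plate standard curves. Growth is expressed relative to the screen mean (all compounds = 100%), averaged over two screens. Uninfected host-cell viability was checked by CellTiter-Blue.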
The compound `CCCCOc1cc(CC2CNC(=O)N2)ccc1OC` (centres undefined) yielded a parasite growth of 156 ± 27%.
Under `O=C(O)CCc1ccc(NCc2cccc(Oc3ccccc3)c2)cc1` stands 198 ± 12%; under `CC1=Nc2ccc(Cl)cc2S(=O)(=O)N1` [Diazoxide], 77.6 ± 16%; under `CCOC(=O)c1c(C)[nH]c2ccc3c(c12)CN1CCc2cc(OC)ccc2C1O3` (centres undefined), 16.8 ± 6.5%.
Under `COc1ccc(CC(C)NCC(O)c2ccc(O)c(NC=O)c2)cc1` (centres undefined) [Formoterol hemifumarate] stands 126 ± 5.6%; under `CN(C)C/C=C(/c1ccc(Br)cc1)c1cccnc1` [Zimelidine dihydrochloride], 126 ± 4.6%; under `Cl/C(=C\n1cncn1)c1ccc(Cl)cc1Cl` [Loreclezole hydrochloride], 146 ± 12%.
The figure for `OC1CCC(Nc2nc(-c3ccccc3)nc3[nH]ccc23)CC1` (centres undefined) is 116 ± 3%; for `CCOC(=O)C1=C(COCCN)NC(C)=C(C(=O)OC)C1c1ccccc1Cl` (centres undefined) [Amlodipine besylate] it is 87.9 ± 30%.
Compound `CCCCn1c(=O)c2[nH]c(C34CC5CC(CC3C5)C4)nc2n(CCCO)c1=O` displayed a parasite growth of 101 ± 16%.
`Cc1ccc2c(=O)c3ccccc3n(CCCN)c2c1C`: the parasite growth is under 0%.
`Fc1ccc([C@@H]2CCNC[C@H]2COc2ccc3c(c2)OCO3)cc1` [Paroxetine maleate] showed a parasite growth of 39.5 ± 4%.
Take `CNC(=C[N+](=O)[O-])NCCSCc1ccc(CN(C)C)o1` [Ranitidine hydrochloride]: the parasite growth turned out to be 94.7 ± 18%.
As for `CC[N+](CC)(CC)CC(=O)Nc1c(C)cccc1C` [QX 314 chloride], the parasite growth was 133 ± 29%.
Compound `Cn1ccc2cc3c(cc21)CCN3C(=O)Nc1cccnc1` yielded a parasite growth of 121 ± 17%.
Under `CCS(=O)(=O)N1CCC[C@@H]2CN3CCc4cc(OC)ccc4[C@@H]3C[C@@H]21` stands 125 ± 31%; under `CN1CCC(=C2c3ccccc3C=Cc3ccccc32)CC1` [Cyproheptadine hydrochloride], 12.1 ± 16%.
The compound `COc1cc2c(CCNC(C)=O)c[nH]c2cc1Cl` [6-Chloromelatonin] gave a parasite growth of 131 ± 24%.
Turning to `CC(C)Oc1ccc2c(=O)c3cc(C(=O)O)ccc3oc2c1`, the parasite growth amounted to 81.9 ± 15%.
Compound `O=C(O)c1cccnc1C(=O)O` [Quinolinic acid] registered a parasite growth of 125 ± 12%.
The figure for `CC[C@H](C)C(=O)O[C@H]1CCC=C2C=C[C@H](C)[C@H](CC[C@@H]3C[C@@H](O)CC(=O)O3)[C@H]21` [Mevastatin] is 109 ± 3.3%; for `O=C(c1ccc(Nc2nccc(-c3cc4ccccc4s3)n2)cc1)N1CCC(N2CCCC2)CC1` it is under 0%.
With `Cc1ccccc1C(=O)c1ccc(Nc2ccc(Br)cc2N)cc1Cl`, the parasite growth came out at 172 ± 48%.
Regarding `COc1cccc(OC)c1OCCNCC1COc2ccccc2O1` (centres undefined) [WB 4101 hydrochloride], the parasite growth stood at 93.3 ± 33%.
In the case of `CC1=C(/C=C/C(C)=C/C=C/C(C)=C/C(=O)O)C(C)(C)CCC1` [Retinoic acid], the parasite growth is 85 ± 12%.
Take `Cc1[nH]c(/C=C2\C(=O)Nc3ccccc32)c(C)c1CCC(=O)O`: the parasite growth was 102 ± 8.8%.
`CC(C)(C)[N+]([O-])=Cc1ccc(S(=O)(=O)O)cc1S(=O)(=O)O` displayed a parasite growth of 86.3 ± 26%.
In the case of `Cc1ccc(NC(=O)c2cccc(N(C)C)c2)cc1NC(=O)c1ccc(O)cc1`, the parasite growth stood at 141 ± 7.3%.
As to `Cc1cc(NC(=O)Nc2ccc(N(C)C)cc2)c2cc(F)cc(F)c2n1`, the parasite growth stood at 159 ± 3.7%.
Take `CN(CCOc1ccc(-c2ccc3c(c2)OCO3)cc1C(C)(C)C)CC(=O)O`: the parasite growth came out at 110 ± 38%.
Under `CN(C(=O)c1c(O)c2ccccc2n(C)c1=O)c1ccccc1` [Linomide] stands 135 ± 4.5%.
The compound `COC(=O)/C=C/c1cc(O)ccc1O` [Methyl 2,5-dihydroxycinnamate] yielded a parasite growth of 126 ± 30%.
Turning to `Oc1ccc(-c2c(-c3ccccc3)nn3c(C(F)(F)F)cc(C(F)(F)F)nc23)cc1`, the parasite growth is 170 ± 8.6%.
Turning to `NCCc1c[nH]cn1` [Histamine dihydrochloride], the parasite growth stood at 80.2 ± 36%.
`CCOC(=O)[C@H](CCc1ccccc1)N[C@@H](C)C(=O)N1Cc2cc(OC)c(OC)cc2C[C@H]1C(=O)O` [Moexipril hydrochloride] had a parasite growth of 63.9 ± 14%.
On to `OCC(CO)N[C@H]1C[C@](O)(CO)[C@@H](O)[C@H](O)[C@H]1O` [Voglibose], for which the parasite growth is 68.07 ± 0.24%.
The compound `COc1ccc(NS(=O)(=O)c2ccc(I)cc2)cc1N1CCN(C)CC1` gave a parasite growth of 122 ± 17%.
`NS(=O)(=O)Cc1noc2ccccc12` [Zonisamide] registered a parasite growth of 131 ± 2.2%.
The compound `CCOC(=O)C1=C(N)Oc2ccc(Br)cc2C1C(C#N)C(=O)OCC` (centres undefined) yielded a parasite growth of 135 ± 2.5%.

These data come from the supplement of paper PMC4894684.
